Experimental findings from PubChem BioAssay AID449739 (Vanderbilt High Throughput Screening Facility, 2010) are described below.

Hit rate of the full screen: of about 100,000 compounds, about 4,200 (4.2%) were called active. The full list was thinned out, with actives kept by preference. Values without a mark were called inactive.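 The calls were made as follows: active = single-dose well whose peak fluorescence ratio is a statistical outlier from its plate by either plate-standardised score or position-corrected B-score; inactive = the rest.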

The experiment deals with Voltage-dependent T-type calcium channel subunit alpha-1H (Homo sapiens) (UniProt O95180). As to the kind of experiment: Cav3.2 calcium influx blockers – cell-based, Fluo-4 calcium fluorescence, FDSS, MLSMR library, primary screen (AID 449739). As to conditions: Cav3.2-expressing cells, at 10 µM, hits give low values.
Chain of Voltage-dependent T-type calcium channel subunit alpha-1H (Homo sapiens) (O95180 whole entry, looked up): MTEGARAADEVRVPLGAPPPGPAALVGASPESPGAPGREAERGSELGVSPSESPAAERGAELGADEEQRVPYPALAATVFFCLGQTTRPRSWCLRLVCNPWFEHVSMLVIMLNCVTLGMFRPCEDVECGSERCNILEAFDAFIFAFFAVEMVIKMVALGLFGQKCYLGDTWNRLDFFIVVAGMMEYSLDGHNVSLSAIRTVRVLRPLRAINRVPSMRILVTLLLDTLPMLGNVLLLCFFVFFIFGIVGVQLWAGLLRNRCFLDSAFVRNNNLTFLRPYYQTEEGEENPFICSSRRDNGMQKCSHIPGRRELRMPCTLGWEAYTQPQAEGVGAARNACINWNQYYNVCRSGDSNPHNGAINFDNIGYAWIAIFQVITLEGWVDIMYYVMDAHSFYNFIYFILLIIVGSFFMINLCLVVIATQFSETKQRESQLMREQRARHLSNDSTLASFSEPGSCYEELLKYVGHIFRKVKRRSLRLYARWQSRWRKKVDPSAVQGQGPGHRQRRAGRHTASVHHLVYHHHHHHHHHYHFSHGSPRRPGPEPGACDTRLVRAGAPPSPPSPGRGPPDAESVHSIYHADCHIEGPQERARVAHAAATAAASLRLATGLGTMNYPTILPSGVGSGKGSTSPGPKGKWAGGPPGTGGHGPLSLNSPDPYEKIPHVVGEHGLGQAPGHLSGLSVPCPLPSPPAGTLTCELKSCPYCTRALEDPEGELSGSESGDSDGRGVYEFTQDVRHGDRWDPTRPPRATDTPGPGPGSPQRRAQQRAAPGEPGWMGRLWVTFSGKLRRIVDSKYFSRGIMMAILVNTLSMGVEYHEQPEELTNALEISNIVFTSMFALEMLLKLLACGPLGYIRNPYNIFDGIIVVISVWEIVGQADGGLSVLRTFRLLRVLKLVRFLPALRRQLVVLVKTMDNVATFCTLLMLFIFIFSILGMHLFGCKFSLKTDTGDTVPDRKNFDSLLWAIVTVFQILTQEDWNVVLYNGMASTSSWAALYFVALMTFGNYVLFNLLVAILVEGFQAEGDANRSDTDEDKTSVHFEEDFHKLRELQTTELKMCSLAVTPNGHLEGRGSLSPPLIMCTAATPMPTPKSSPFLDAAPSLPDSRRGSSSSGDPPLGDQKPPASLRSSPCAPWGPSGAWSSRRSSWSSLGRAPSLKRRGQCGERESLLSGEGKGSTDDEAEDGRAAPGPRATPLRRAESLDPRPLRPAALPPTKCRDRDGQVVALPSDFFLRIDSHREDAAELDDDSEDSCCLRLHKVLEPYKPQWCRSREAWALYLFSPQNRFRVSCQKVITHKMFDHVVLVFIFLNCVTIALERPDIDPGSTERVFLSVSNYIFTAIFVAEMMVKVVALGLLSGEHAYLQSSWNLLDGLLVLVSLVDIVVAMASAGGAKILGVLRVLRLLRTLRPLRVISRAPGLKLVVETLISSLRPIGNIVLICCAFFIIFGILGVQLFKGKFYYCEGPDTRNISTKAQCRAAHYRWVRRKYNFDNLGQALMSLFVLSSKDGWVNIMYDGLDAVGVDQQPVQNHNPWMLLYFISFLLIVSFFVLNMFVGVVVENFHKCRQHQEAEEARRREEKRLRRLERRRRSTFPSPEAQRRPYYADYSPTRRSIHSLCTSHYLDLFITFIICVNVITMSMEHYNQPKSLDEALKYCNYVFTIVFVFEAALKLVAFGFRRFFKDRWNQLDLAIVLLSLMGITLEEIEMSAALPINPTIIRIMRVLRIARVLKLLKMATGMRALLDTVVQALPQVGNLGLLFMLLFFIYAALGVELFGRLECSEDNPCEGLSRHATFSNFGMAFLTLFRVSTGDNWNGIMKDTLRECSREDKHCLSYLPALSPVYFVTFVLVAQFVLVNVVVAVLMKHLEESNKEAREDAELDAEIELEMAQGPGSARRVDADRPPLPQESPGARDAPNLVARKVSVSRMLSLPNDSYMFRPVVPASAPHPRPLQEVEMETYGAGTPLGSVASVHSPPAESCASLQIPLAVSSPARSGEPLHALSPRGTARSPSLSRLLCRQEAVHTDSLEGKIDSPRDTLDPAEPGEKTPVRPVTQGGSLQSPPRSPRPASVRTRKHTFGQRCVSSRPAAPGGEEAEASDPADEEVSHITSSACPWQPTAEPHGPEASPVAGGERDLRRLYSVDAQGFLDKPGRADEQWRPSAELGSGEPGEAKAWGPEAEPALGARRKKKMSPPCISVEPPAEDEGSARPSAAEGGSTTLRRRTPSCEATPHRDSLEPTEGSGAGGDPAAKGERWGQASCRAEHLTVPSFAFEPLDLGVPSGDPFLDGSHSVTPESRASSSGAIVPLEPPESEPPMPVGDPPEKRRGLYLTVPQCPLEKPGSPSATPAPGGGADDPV
For the compound `COc1ccc(CNC(=O)C2CC(c3ccc(C(F)(F)F)cc3)=NO2)cc1` (centres undefined), the B-score is -2.34. Regarding `O=C(C1=C[C@H](c2coc3ccccc3c2=O)C[C@H](OCc2ccc(CO)cc2)O1)N1CCN(Cc2ccccc2)CC1`, the B-score is -1.94. Turning to `O=C1NC[C@@H](Cc2ccc(O)cc2)N(CCc2cccc(F)c2)C1=O`, the B-score was -1.22. For `COCCN1C(=O)N[C@@H](c2ccccc2)C(C(=O)OC)=C1C`, the B-score was 0.0333. For `CCN1C(=O)N[C@@H](c2ccccc2)C(C(=O)OC)=C1C` the value was -0.116; for `COC(=O)C1=C(C)N(C)C(C)=C(C(=O)OC)C1c1cccc(Br)c1`, -4.38 (active); for `CCc1ccc(/C=N/NC(=O)c2ccc(OC3CCCC3)cc2)s1`, -0.109. For `CCOC(=O)C1=C(CN2CCc3ccccc32)NC(=O)NC1c1ccc(Cl)cc1` (centres undefined) the value was -5.78 (active); for `CCOC(=O)C1=C(CN2CCc3ccccc32)NC(=O)NC1c1cc(C)ccc1C` (centres undefined), 0.647; for `CCOC(=O)C1=C(CN2CCc3ccccc32)NC(=O)NC1c1cccc([N+](=O)[O-])c1` (centres undefined), -1.81. Consider `C=CCn1c(SCn2nnc3ccccc3c2=O)nnc1-c1ccc(Cl)cc1`, for which the B-score is -1.02. For the compound `C=CCn1c(COc2ccccc2)nnc1SCC(=O)NCC(=O)OCC`, the B-score is 0.062. For `COc1cccc(N(CC(=O)Nc2cccc(N(C)S(C)(=O)=O)c2)S(C)(=O)=O)c1` the value was -1.19; for `COc1ccc(-n2c(SCC(=O)Nc3sc4c(c3C#N)CCCC4)nnc2-c2ccc(O)cc2)cc1`, -0.184; for `Cc1ccc(-c2csc(NCCc3nc4cc(Cl)c(Cl)cc4n3CCOCCO)n2)cc1`, -0.914. On to `CCN(CC)CCN1C(=O)C(=O)/C(=C(/O)c2cnn(-c3ccccc3)c2C)C1c1cccs1` (centres undefined), for which the B-score is 0.414. In the case of `Clc1ccc(-c2nnc(-c3ccccc3)nc2N2CCSCC2)cc1`, the B-score is -2.83. In the case of `O=C(NCc1ccccc1)C1=C[C@H](C2CC2)C[C@H](OCc2ccc(CO)cc2)O1`, the B-score was -0.049. Regarding `C(=N/N1CCN(c2ccccc2)CC1)/c1cccs1`, the B-score is 0.219. Consider `N#Cc1nc(Cc2ccccc2)oc1NCCc1ccccc1`, for which the B-score is -6.7 (active). For `COc1ccc2c(c1)CC[C@@H]1[C@@H]2CC[C@]2(C)C(=O)CC[C@@H]12` the value was -0.311; for `CCc1nnc(SCc2cccc(F)c2)nc1CC`, -2.53; for `Cc1cccc(NC(=O)C2CC(=O)OC23CCCC3)c1` (centres undefined), 2.01.

Consider `NC(=O)CC(NC(=O)Cc1cccc2ccccc12)c1ccc(NCc2cc(F)ccc2F)c([N+](=O)[O-])c1` (centres undefined), for which the B-score was -0.287. For `Cc1[nH]n(-c2cccc(Cl)c2)c(=O)c1-c1ccc(Cl)cc1` the value was -7.48 (active).

Take `Brc1ccc(C2=CC(c3ccco3)n3ncnc3N2)cc1` (centres undefined): the B-score was -4.77 (active). With `O=C(NNS(=O)(=O)c1ccc(Cl)cc1)C1CCN(Cc2ccccc2)CC1`, the B-score was 0.455.

`CCOc1ccc(NC(=O)CN2CCN(CC(=O)Nc3ccc(OC)cc3)CC2)cc1`: the B-score was 1.58. For `NC(=O)CSc1c[nH]c2ccccc12` the value was 0.666; for `COc1ccc(-c2nc3c(s2)CCc2onc(-c4ccc(Br)cc4)c2-3)cc1`, 0.734; for `CCCCc1nc2ccccc2c(=O)n1NC(=O)c1c(O)c2cccc3c2n(c1=O)CC3`, -7.27 (active). In the case of `CC1CCCN(Cc2nc3c(c(=O)n(C)c(=O)n3C)n2CC(=O)c2ccccc2)C1` (centres undefined), the B-score is -0.792. For the compound `Cc1onc(-c2ccccc2Cl)c1C(=O)NCCn1ccc2ccccc21`, the B-score was -3.91 (active). Take `COC(=O)/C(=C\Nc1ccccc1)NC(=O)c1ccc(Cl)cc1Cl`: the B-score is -5.14 (active). As to `C=C1CCN([C@@H](Cc2ccccc2)C(=O)N2CCOCC2)S(=O)(=O)c2ccccc21`, the B-score was 0.119. `Cc1ccc(CNC(=O)c2ccccc2CCc2ccccc2)cc1`: the B-score is 0.145. For `Cc1nc(NC(=O)c2cccc(Cl)c2)sc1-c1csc(Nc2cccc(Cl)c2)n1`, the B-score is 1.63. For `Cc1cccc(NC(=O)CN2C(=O)CNC2=O)c1`, the B-score is -0.246. Turning to `C=CCn1c(SCc2cc(C(=O)OC)c(C)o2)nnc1-c1ccncc1`, the B-score was 0.333. `CC1=NN(C(=O)Cc2ccc(C)cc2)C(O)(c2cccnc2)C1` (centres undefined): the B-score was 0.437.

For `Cc1ccccc1N/N=C/c1ccc(N2CCOCC2)cc1`, the B-score is 0.0508. For `CCOC(=O)c1sc(NC(=O)CSc2nc3c(c(=O)n2-c2ccccc2)SCC3)c(C(=O)OCC)c1C` the value was -0.157. In the case of `CCOC(=O)CSC1=C(C#N)C(c2ccco2)C(C(=O)OCc2ccccc2)=C(C)N1` (centres undefined), the B-score was -3.01. In the case of `Cn1c(=N)n(CC(O)c2ccccc2)c2ccccc21` (centres undefined) it was 0.141. Take `Cc1cc(C)c2nc(NC(=O)c3ccc4c(c3)OCO4)sc2c1`: the B-score was 0.981.

With `CC(C)N(c1ccccc1)c1ncnc(NCCC(=O)O)c1[N+](=O)[O-]`, the B-score was 0.156. For `COc1cc(/C=N/NC(=O)Nc2ccccc2)ccc1OCCOc1ccccc1C`, the B-score was -1.44. In the case of `CCOc1cc(C)c(Cl)cc1S(=O)(=O)n1nnc2ccccc21` it was -2.51; in that of `C=CCOC(=O)C1=C[C@@H](c2ccccc2)C[C@@H](OCc2ccc(CO)cc2)O1`, -1.02; in that of `CC(Oc1ccc2ccccc2c1)C(=O)NNC(=S)NC(=O)c1ccco1` (centres undefined), -7.25 (active). Consider `COC(=O)c1c(-c2cccs2)csc1NC(=O)CSc1ncnc2sc(C)c(C)c12`, for which the B-score is -0.978. On to `Cn1cc([N+](=O)[O-])c(C(=O)Nc2ccc3c(c2)OCCO3)n1`, for which the B-score was 0.353. For `O=C(NC1CC1)C1=C[C@H](c2coc3ccccc3c2=O)C[C@H](OCCCCO)O1` the value was 0.0579. For `C=C(Br)Cn1c(CCCC)nc2ccccc21` the value was -3.88 (active).

With `Cc1ccccc1CS(=O)(=O)CC1(O)CCN(C(=O)c2cccc(C(F)(F)F)c2)CC1`, the B-score is 0.394.

For the compound `O=C(COC(=O)c1ccc2c(c1)OCCO2)NCc1ccccc1`, the B-score was -0.412. In the case of `COc1ccc(-c2nc(CS(=O)CC(=O)N3CCc4ccccc4C3)c(C)o2)cc1` (centres undefined) it was 0.115; in that of `CC1(C)Cc2ccccc2-c2nc(CN3CCOCC3)[nH]c(=O)c21`, -0.167; in that of `COc1ccccc1C(=O)Nc1ccc(NC(=O)c2ccco2)c(C)c1`, -5.24 (active).

In the case of `Cc1ccccc1-c1nnc(SCC(=O)NCc2ccc3c(c2)OCO3)n1C`, the B-score is 0.345.

Turning to `C=C(C)Cn1c(SCC(=O)NCc2ccco2)nc2sc3c(c2c1=O)CCC3`, the B-score was -0.92. Take `Cc1ccc(/C=N/NC(=O)c2sccc2OCc2ccc(F)cc2)cc1`: the B-score was -0.514. For `COc1ccc(N2CCN(C(=O)CCc3nc(-c4ccc(C)cc4)no3)CC2)cc1`, the B-score is -3.49 (active). For the compound `CS(=O)(=O)N1CCN(c2ccc(C(=O)NC3C4CC5CC(C4)CC3C5)cc2[N+](=O)[O-])CC1` (centres undefined), the B-score is 0.716.

In the case of `O=C(NCc1ccccc1)C1=C[C@@H](c2ccccc2)C[C@@H](OCCCCO)O1`, the B-score is 0.00916. Consider `C=CCn1c(SCC(=O)Nc2nc3ccccc3s2)nnc1-c1ccccc1O`, for which the B-score is -5.9 (active). Take `O=C(CN1CCN(S(=O)(=O)/C=C/c2ccccc2)CC1)NC(=O)NCc1ccco1`: the B-score is 0.253.

For `CCCCCCCCCCCCN1[C@@H](CC(C)=O)c2cc(F)cc(F)c2S1(=O)=O`, the B-score is -0.475. Take `CCCCNC(=S)NNC(=O)c1cc(C)on1`: the B-score is 0.531.

`Oc1c(Cl)cc(Cl)c(Cl)c1Cc1c(O)c(Cl)cc(Cl)c1Cl`: the B-score was -5.05 (active). On to `O=C(CSc1nnc(-c2c[nH]c3ccccc23)o1)c1ccccc1`, for which the B-score was 0.381.

Turning to `O=C(Cc1ccc(S(=O)(=O)N2CCCC2)s1)NC1CCCCCC1`, the B-score was 0.271. Turning to `CCN(c1ccccc1)S(=O)(=O)c1ccc(NC(=O)C(C)(C)C)cc1`, the B-score is -0.778.

Regarding `CCOC(=O)c1ccc(NC(=O)c2nc[nH]c2C(=O)N[C@@H](CCCCNC(=O)OC(C)(C)C)C(=O)OC(C)(C)C)cc1`, the B-score was -0.307. On to `CC(=O)N[C@H]1[C@H]([C@H](O)[C@H](O)CO)OC(C(=O)O)=C[C@@H]1O`, for which the B-score is 0.744. With `Cn1c(=O)c2c(ncn2CC(=O)N2CCN(c3ccccc3)CC2)n(C)c1=O`, the B-score was 0.538. With `O=C(NCc1ccco1)c1ccc(Cn2c(=O)c3sccc3n(Cc3ccc(F)cc3)c2=O)cc1`, the B-score is -3.42 (active). With `CN1CCN(C(CNS(=O)(=O)c2cccs2)c2cccnc2)CC1` (centres undefined), the B-score is -0.131. As for `Cc1ccccc1CSCCNC(=O)c1ccc(N(C)S(=O)(=O)c2ccccc2)cc1`, the B-score was -5.82 (active). For `Cc1cnc(NC(=O)CSc2nnc(-c3ccccc3)n2Cc2ccccc2)s1`, the B-score is -2.37. With `O=C(NCCC1=CCCCC1)C1CCN(Cc2cnn(-c3ccccc3)c2-n2cccc2)CC1`, the B-score was -5.79 (active). For `CCC(CC)C(=O)N1CC(=O)Nc2ccc(Br)cc2C1c1ccccc1` (centres undefined), the B-score is -4.79 (active).

Take `O=C(O)CSCc1nc2ccccc2s1`: the B-score was 1.19.

As for `CCCc1[nH]nc2c1C(c1c(C)nn(-c3ccccc3)c1Cl)C(C#N)=C(N)O2` (centres undefined), the B-score was -4.44 (active).

`Cc1cccc(OCc2nnc(SCc3nc4cc(C(F)(F)F)ccc4c(=O)[nH]3)o2)c1`: the B-score is -1.8. As to `CCOc1ccc(OCC)c(-c2c(=O)n(OCc3ccc(Cl)cc3)c3ccccc3[n+]2[O-])c1`, the B-score is -1.31.

Turning to `COC(=O)c1sccc1N/N=C(\C)c1ccc(F)c(Cl)c1`, the B-score is -0.109. For `Cc1onc(-c2ccccc2Cl)c1C(=O)OCC(=O)c1ccccc1` the value was -0.332; for `CC(C)(C)c1nc2ccccc2c(=O)n1N1C(=O)c2ccccc2C1=O`, -0.127.

As to `CC(=O)c1ccc2c(ccc3ccccc32)c1`, the B-score is -0.705. For the compound `COc1cccc(Nc2nnc(SCC(=O)N3CC(C)OC(C)C3)s2)c1` (centres undefined), the B-score is -4.05 (active). Regarding `O=C(Nc1ccc(N2CCN(C(=O)c3ccccc3)CC2)c(Cl)c1)c1cccnc1`, the B-score is 1.44.

As to `O=C(CCNS(=O)(=O)c1ccccc1C(F)(F)F)NCc1ccc2c(c1)OCO2`, the B-score was -0.223. In the case of `N=c1c2c(-c3ccccc3)c(-c3ccccc3)oc2ncn1Cc1ccco1`, the B-score is -2.43.
